Source: PubChem BioAssay (Broad Institute)
Tgondii IFNg – T. gondii growth inhibition with IFN-gamma, primary screen, cell-based | actives 3.8% (n = 69,000) | activity change, negative = inhibition, % (concentration not given with the values) | Toxoplasma gondii growth in IFN-gamma-treated host cells; stronger effect = lower value | AID 1259416, 2018; in the data active = activity change below about -70%, passing the limit was not always enough;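 also: host cells are HeLa cells infected with Toxoplasma gondii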
The depositor's hits bear a star; i = inactive; ! = repeats disagree. The full list was thinned out, with hits kept by preference.

SMILES	Tgondii IFNg
CC(C)c1ccc(S(=O)(=O)N2CCC3(CC2)Nc2cc(F)ccc2-n2cccc23)cc1	-25.9
COc1ccc(F)c(-c2cnc(-n3cnnc3)cc2C)c1	-81.0*
O=C1NCC(CN2CCc3onc(C(c4ccccc4)c4ccccc4)c3C2)O1 (centres undefined)	-34.9
Cc1nc(-c2ccc(Cl)cc2)sc1CCNC(=O)C(=O)Nc1ccccc1	48.0
O=C(NCCCc1ccccc1)c1nc(Nc2ccccc2)c2ccccc2n1	-45.6
Cc1cnc(N2CCn3cc(CNc4ccccn4)nc3C2)nc1	-2.2
Cc1c(CN2CCNC(=O)C(Cc3ccc(-c4ccccc4)cc3)C2)c(=O)n(C)c(=O)n1C (centres undefined)	-3.3
CC(C)c1ccc2[nH]c(=O)c(CNc3ccc4[nH]ncc4c3)cc2c1	-81.8*
O=C(CN1CCCC1Cn1cccn1)Nc1nc(-c2ccc(F)cc2)cs1 (centres undefined)	-77.2*
COc1ccc(-c2nc(Nc3ccc(F)cc3)c3ccccc3n2)cc1	-28.4
O=C(c1ccc(F)cc1)C1CCN(C(=O)c2ccc(-c3cccs3)s2)CC1	-64.8
CNC(=O)c1ccc(-c2cc(NCCO)nc3[nH]ccc23)s1	10.4
Cc1nc2ccccc2nc1SCC(=O)Nc1ccccc1OC(C)C	-87.7*
C[C@H](CO)N1C[C@H](C)[C@@H](CN(C)C(=O)Nc2cccc(F)c2)Oc2cc(C#CC3(O)CCCC3)ccc2S1(=O)=O	-93.3*
O=C1OC(=O)C2C1[C@@H]1CC[C@H]2O1 (some centres undefined)	-76.9*
CN1CC2(CCN(C(=O)c3cn(CCN4CCNCC4)nn3)C2)OC1=O (centres undefined)	-5.8
Cc1nc(C2CCCN(C(=O)CCc3ccc4c(c3)n(C)c(=O)n4C)C2)ncc1C(N)=O (centres undefined)	13.4
Cc1cc(C(F)(F)F)nn1CC(=O)N1CCCC1c1ccc(F)cc1 (centres undefined)	-77.9*
CO[C@@H]1CC[C@@H]2[C@H]1OCCN2C(=O)N(C)C	50.6
Cn1cc(N2CC3(COCCN(C(=O)C4CC4)C3)OCC2=O)cn1 (centres undefined)	-5.1
COc1ccc(-c2nc(Cn3ccn4nc(-c5ccc(OC)c(OC)c5)cc4c3=O)c(C)o2)cc1	-35.0
Cc1cnn(Cc2nc(-c3ccc(NC(=O)c4ccc(F)cc4F)cc3)oc2C)c1	-3.9
Cc1nn(C)c(Cl)c1CN1CC[C@@H](c2ccc(F)cc2)[C@H](O)C1	-55.4
Cc1cccc(OCc2nnc(SCc3ccc(Cl)cc3)o2)c1	2.9
COc1ccc(C(=O)Nc2ccc(-c3nc(-c4ccc(C)cc4C)co3)cc2)cc1	18.0
SMILES	Tgondii IFNg
O=C(O)c1cncc(-c2cccc(-c3ccn[nH]3)c2)c1	88.0
O=c1[nH]nc(-c2cc3c(s2)CCCC3)o1	-99.6*
CC(=O)c1ccc(N2CCc3nnc(CCc4ccccc4)n3CC2)nc1	2.2
COc1cc(CNC(c2ccc(C)cc2)c2cccnc2)cc2c1OCCO2 (centres undefined)	-18.8
Cc1[nH]c2ccc(CNC(=O)C3CC(=O)N(Cc4ccccn4)C3)cc2c1C (centres undefined)	4.8
COc1ccccc1-n1c(-c2ccc(Br)cc2)cc2c1CC(C)(C)CC2=O	-92.2*
O=C1OCCCN1CCNc1nccc(N2CCC(O)CC2)n1	-7.7
CC(C)N1CCNC(=O)C1CC(=O)NCC1(Cn2cccn2)CC1 (centres undefined)	5.3
C=CCNC(=O)c1cccnc1N1CCN(Cc2ccncc2Cl)CC1	-3.7
CCN1c2cc(C)ccc2-n2cccc2C12CCN(C(=O)Nc1cccc(OC)c1)CC2	-59.3
C[C@@H](Oc1ccc2[nH]nc(/C=C/c3cnn(CCO)c3)c2c1)c1c(Cl)cncc1Cl	-75.0*
COc1ccc(-c2cc(CNC(=O)C3CC=CCC3)no2)cc1 (centres undefined)	4.6
O=C(NCC1COc2ccccc2O1)Nc1csc2ccccc12 (centres undefined)	-90.2*
COc1ccc2c3c([nH]c2c1)[C@H](CO)N(C(=O)Nc1cccc(F)c1)CC31CCN(S(=O)(=O)c2cccc(C)c2)CC1	-53.8
COc1cc(C(=O)N2CCc3c([nH]c4ccccc34)C2c2ccc(Cl)cc2)cc(OC)c1OC (centres undefined)	0.5
O=c1[nH]c2ccccc2c(O)c1-c1nc(-c2ccc(Br)cc2)no1	26.5
Clc1cccc(Cl)c1Cn1ccnc1	1.3
O=S(=O)(NCc1csc2ccc(Cl)cc12)c1ccccc1	-14.3
O=C(NCc1ccc(F)cc1)c1c(O)c2ccccc2n(-c2ccccc2)c1=O	99.8
Cc1cc(C)n(Cc2nc(-c3ccc(NC(=O)c4ccc(F)cc4)cc3)oc2C)n1	-68.0
O=C(O)c1cccc(-c2ccc(C(=O)N3CCC(Oc4cccnc4)CC3)cn2)c1	6.4
O=C1C(=O)N(Cc2ccc(Cl)c(Cl)c2)c2ccccc21	20.2
COCCCNC(=O)Cn1nnc(-c2ccc(NC(=O)c3cccnc3)cc2)n1	-6.3
O=C(O)CNS(=O)(=O)c1cccc2cccnc12	15.9
C1CN(Cc2nc(C34CC5CC(CC(C5)C3)C4)no2)CCO1	-38.8
SMILES	Tgondii IFNg
CC(C)(C)CC(Nc1nc(-c2cccnc2)nc2c1CNC2)c1cccnc1 (centres undefined)	-17.7
O=C(O)C1C2C=CC(O2)C1C(=O)N1CCOCC1 (centres undefined)	15.0
C=C1C2(C(=O)NCC(c3ccc(OC)c(OC)c3)N3CCCC3)CCC(C2)C1(C)C (centres undefined)	-5.2
CCCc1nc(CN(C)C(=O)C2(Nc3ccc(C)cc3)CCCC2)no1	4.8
O=C(c1ccc(N2CCC(NCC3(N4CCOCC4)CCCC3)CC2)cc1)N1CCCC(O)C1 (centres undefined)	-1.7
CC(CCn1cccn1)NC(=O)C(C)(C)NC(=O)c1cccs1 (centres undefined)	12.8
Nc1ccc2ncnc(NCCc3ccc(Oc4ccccc4)cc3)c2c1	-70.6*
COCC(=O)NCc1cc(=O)n2c(n1)CN(Cc1ccoc1)CCC2	5.7
Cc1cc(C)c(NC(=O)C(=O)NCCc2csc(-c3cccc(F)c3)n2)c(C)c1	-79.6*
CC1=NN(C)C(=O)/C1=N\OC(=O)c1ccc(Cl)cc1	-23.6
OC(CNC1Cc2ccccc2C1)COc1ccc(F)cc1 (centres undefined)	-39.7
COc1ccccc1CC(=O)N1CCC(c2nc(C(=O)N(C)C)c(C)o2)CC1	-39.1
COc1ccc(CCCNC(=O)c2ccc(N3CC(O)C3)nc2)cc1	-0.9
O=C(O)CN1CCCC2(CCN(c3ccsc3)C2=O)C1 (centres undefined)	-66.8
O=C(Cn1ncc2c(N3CCCCC3)ncnc21)NCc1ccncc1	-28.9
COc1ccc(-c2[nH]ncc2-c2cncn2CCN(C)C2CCCC2)cc1	26.2
